Inhibition data for 30 molecules are collected here from ChEMBL document CHEMBL1157539, “Thousands of chemical starting points for antimalarial lead identification” (Nature, 2010).

Common to all, as to assay type: functional
The subject of test [1] is Plasmodium falciparum. The experiment in a line: GSK_TCMDC: Inhibition of Plasmodium falciparum 3D7 in whole red blood cells, using parasite LDH activity as an index of growth. Test compounds present at 2uM.
The test system of test [2] is Plasmodium falciparum. As to the kind of experiment: GSK_TCMDC: Inhibition of Plasmodium falciparum Dd2 in whole red blood cells, using parasite LDH activity as an index of growth. Test compounds present at 2uM.
The next test has as its system HepG2. As to the kind of experiment: GSK_TCMDC: Percent inhibition of human HepG2 cell line. Test compounds present at 10uM.

Turning to `CC(=O)Nc1ccc(CN2CCc3ccc(NS(=O)(=O)c4cccc(OCc5ccc(Cl)cc5)c4)cc3CC2)s1`, the figures for the Inhibition in the test with Plasmodium falciparum [1], in the test with Plasmodium falciparum [2] and with HepG2 were 93%, 7% and 23%, respectively.

On to `Br.CCCCCCCCn1c2c(c(=N)c3c1CCC3)CCC2`, for which the Inhibition – broadly, the share of the control response that was lost under treatment – in the test on Plasmodium falciparum [1] is reported as 99%; with Plasmodium falciparum [2], 93%; with HepG2 it was 47%.

As to `O=C(Nc1ccc(Cl)cc1)Nc1ccc2c(c1)N1CCN=C1S2`, the Inhibition in the test on Plasmodium falciparum [1] came to 99%; in the test with Plasmodium falciparum [2] it was 100%; with HepG2, 15%.

For `COc1ccc(-c2cccc(NC(=O)c3ccc(C#N)cc3)c2)cc1CN1CCCN(C)CC1.O=C(O)C(F)(F)F`, the Inhibition in the test on Plasmodium falciparum [1] came to 100%; with Plasmodium falciparum [2] it was 89%; with HepG2, 22%.

On to `CCOC(=O)c1ccc(NC(=O)Nc2ccc(-c3cccc(-c4nc5cccc(C)c5[nH]4)c3)cc2)cc1`, for which the Inhibition with Plasmodium falciparum [1] was 100%; with Plasmodium falciparum [2], 100%; in the test on HepG2, 91%.

With `CCC(C)(C)NC(=O)C(c1cccc(OC)c1)N(C(=O)CNC(=O)c1cccs1)c1ccc2c(c1)OCCO2` (stereo not given), the Inhibition in the test with Plasmodium falciparum [1] was determined as 100%; with Plasmodium falciparum [2], 76%; in the test on HepG2, 0%.

Turning to `CCCCCCCCCn1c(NCc2cc(Cl)ccc2O)nc2ccccc21`, the Inhibition with Plasmodium falciparum [1] is reported as 97%; in the test with Plasmodium falciparum [2], 92%; in the test on HepG2 it was 13%.

With `CC(C)(C)c1ccc(NC(=O)N[C@@H]2CCN(c3ccnc4ccccc34)C2)cc1.Cl`, the Inhibition with Plasmodium falciparum [1] is 100%; with Plasmodium falciparum [2] it was 96%; in the test with HepG2 it was 23%.

Regarding `COc1ccc2nccc(C(=O)NC3CCC(CCN4CCc5cc(C#N)ccc5C4)CC3)c2c1.Cl` (stereo not given), the Inhibition in the test with Plasmodium falciparum [1] was found to be 97%; in the test on Plasmodium falciparum [2], 1%; in the test with HepG2, 12%.

With `Cc1cc(Br)cnc1CCCCNc1cc(=O)c2ccccc2[nH]1.Cl`, the Inhibition with Plasmodium falciparum [1] is reported as 91%; with Plasmodium falciparum [2], 64%; in the test on HepG2, 0%.

Consider `Cl.NCCCCc1c(-c2ccc(Cl)c(Cl)c2)[nH]c2ccc(Cl)cc12`, for which the results for the Inhibition in the test on Plasmodium falciparum [1], in the test on Plasmodium falciparum [2] and in the test with HepG2 were 97%, 20% and 33%, respectively.

Take `Cc1cc2nc(N=C3NC4(c5ccccn5)NC(=Nc5nc6cc(C)c(C)cc6[nH]5)NC4(c4ccccn4)N3)[nH]c2cc1C.O=C(O)C(F)(F)F` (stereo not given): the values for the Inhibition in the test with Plasmodium falciparum [1], in the test with Plasmodium falciparum [2] and in the test on HepG2 were 87%, 62% and 3%, respectively.

For the molecule `Cc1cnc(Nc2ccccc2)nc1N[C@@H](CCCN)C(=O)Nc1ccccc1.O=C(O)C(F)(F)F`, the Inhibition was found to be 100% in the test on Plasmodium falciparum [1], 0% with Plasmodium falciparum [2] and 0% with HepG2.

Take `N#Cc1c(-c2ccccc2)cn2c1[nH]c(=O)c1ccccc12`: the Inhibition in the test on Plasmodium falciparum [1] came out at 92%; with Plasmodium falciparum [2] it was 95%; in the test on HepG2 it was 0%.

For `N#Cc1ccc(NC(=O)NC2CCN(CCCCCNC(=O)/C=C/c3ccc(Cl)c(Cl)c3)CC2)cc1`, the Inhibition in the test with Plasmodium falciparum [1] came out at 98%; in the test with Plasmodium falciparum [2] it was 4%; in the test with HepG2, 15%.

Consider `Cc1cccc(NC(=O)NCc2ccccc2)n1`, for which the Inhibition in the test with Plasmodium falciparum [1] is reported as 97%; with Plasmodium falciparum [2], 2%; with HepG2 it was 14%.

For `COc1ccc2c(O)c(C3CCC(c4ccc(Cl)cc4)CC3)c(C)nc2c1` (stereo not given), the Inhibition in the test on Plasmodium falciparum [1] is reported as 97%; in the test with Plasmodium falciparum [2], 84%; in the test on HepG2, 2%.

With `CCCC(C)NC(=O)c1cnn(-c2ccc(C(C)(C)C)cc2)c1OCc1ccc(Br)cc1` (stereo not given), the Inhibition was determined as 84% with Plasmodium falciparum [1], 64% in the test with Plasmodium falciparum [2] and 17% with HepG2.

With `O=C(/C=N/O)Nc1ccccc1[N+](=O)[O-]`, the Inhibition in the test on Plasmodium falciparum [1] amounted to 99%; with Plasmodium falciparum [2], 0%; with HepG2, 0%.

As to `COc1ccc2ncc(Cl)c(NCC3(O)CCC(NCc4ccc5c(n4)NC(=O)CS5)CC3)c2n1.Cl` (stereo not given), the results for the Inhibition in the test with Plasmodium falciparum [1], with Plasmodium falciparum [2] and in the test on HepG2 were 96%, 31% and 39%, respectively.

Turning to `CNC(=O)c1cnc(Nc2ccc(OCC(O)CN(C)C)cc2)nc1Nc1cccc(OC)c1.O=C(O)C(F)(F)F` (stereo not given), the figures for the Inhibition in the test on Plasmodium falciparum [1], in the test with Plasmodium falciparum [2] and with HepG2 were 100%, 97% and 31%, respectively.

`COc1ccc2nc3cc(Cl)ccc3c(NCCCCN3CCNCC3)c2c1.Cl`: the results for the Inhibition in the test with Plasmodium falciparum [1], with Plasmodium falciparum [2] and in the test on HepG2 were 100%, 75% and 29%, respectively.

For `CCNc1cc(CCCC(=O)OCC)nc(Nc2ccc(C)cc2)n1.O=C(O)C(F)(F)F`, the Inhibition is listed as 100% in the test with Plasmodium falciparum [1], 63% in the test on Plasmodium falciparum [2] and 17% in the test on HepG2.

For `Cc1cc(OCC2CCCN(c3ncc(C(=O)NC4CC4)cc3Cl)C2)ccc1F` (stereo not given), the figures for the Inhibition in the test on Plasmodium falciparum [1], with Plasmodium falciparum [2] and with HepG2 were 88%, 68% and 3%, respectively.

For `CCc1ccc(NC(=O)c2ccc(CN3CCCN(CCC(C)C)CC3)cc2)cc1.O=C(O)C(F)(F)F`, the Inhibition is on record as 96% with Plasmodium falciparum [1], 25% with Plasmodium falciparum [2] and 48% in the test with HepG2.

As to `O=C(c1ccccc1F)N(Cc1ccc(Cl)cc1)c1ccccn1`, the values for the Inhibition in the test on Plasmodium falciparum [1], with Plasmodium falciparum [2] and with HepG2 were 84%, 58% and 0%, respectively.

Turning to `O=C(O)C(F)(F)F.c1cc(-c2ccc(CNC3CC3)cc2)cc(-c2nc3ccccc3[nH]2)c1`, the Inhibition was 96% in the test with Plasmodium falciparum [1], 8% with Plasmodium falciparum [2] and 17% with HepG2.

On to `COc1ccc(-c2nc3cc4ccccc4nc3[nH]2)c(OCC(O)CNC(C)C)c1.Cl` (stereo not given), for which the figures for the Inhibition with Plasmodium falciparum [1], with Plasmodium falciparum [2] and in the test with HepG2 were 98%, 96% and 19%, respectively.

Turning to `COc1cc2cc(C(=O)Nc3ccccc3)c(N)nc2cc1OC`, the values for the Inhibition in the test on Plasmodium falciparum [1], in the test on Plasmodium falciparum [2] and with HepG2 were 90%, 0% and 0%, respectively.

Take `O=C(NCCCCN1CCN(c2cccc3ccccc23)CC1)c1ccc(NC(=O)c2ccc(Cl)cc2)cc1`: the results for the Inhibition in the test with Plasmodium falciparum [1], in the test on Plasmodium falciparum [2] and with HepG2 were 100%, 64% and 38%, respectively.
